{
  "source": "ChEMBL document CHEMBL1857833",
  "about": "“Screening and optimization of specific chemical series against human African Trypanosomiasis (HAT)”",
  "note": "Values joined by “and” are separate entries in the source; they are usually repeats but may differ in a detail not shown here. Equal entries are not always repeated. The campaign covered roughly 4,400 compounds. About 390 (8.9%) showed an effect of 50% or more. Many of the other results were omitted from the sample, so strong results are more common in it than they were.",
  "data": [
    {"tested_on": "Trypanosoma brucei", "assay": "DNDI: Inhibition of Human African Trypanosomiasis, SBRI 427, in vitro at 2 ug.mL-1", "type": "functional", "values": [
      {"smiles": "CC(c1ccccc1)N(C)Cc1coc(-c2ccc(C(F)(F)F)cc2)n1", "note": "(stereo not drawn)", "% inhibition": "7% and -11%"},
      {"smiles": "Cc1ccc(/C(=N/O)NCc2ccccn2)c(OCc2cccc(F)c2)n1", "% inhibition": "-1%"},
      {"smiles": "O/N=C(/c1ccnc(Oc2cccc3cnccc23)c1)N1CCN(c2ccccc2)CC1", "% inhibition": "7%"},
      {"smiles": "CCCCN(CCC#N)Cc1coc(-c2ccc(O)cc2)n1", "% inhibition": "-26%"},
      {"smiles": "Cc1cc(C)cc(CN/C(=N\\O)c2ccc(C)nc2Oc2ccc(C)cc2C)c1", "% inhibition": "18%"},
      {"smiles": "FC(F)(F)Oc1ccc(CNCc2coc(-c3ccc(Br)cc3)n2)cc1", "% inhibition": "8%"},
      {"smiles": "Cc1ccc(/C(=N/O)NC2CCC(C)CC2)c(Oc2c(F)c(F)cc(F)c2F)n1", "note": "(stereo not drawn)", "% inhibition": "22%"},
      {"smiles": "Cc1cc(Oc2ccc(/C(=N/O)n3ccnc3)cn2)cc(C(C)C)c1", "% inhibition": "1%"},
      {"smiles": "CN(C)CCCNCc1coc(-c2ccc(F)cc2)n1", "% inhibition": "73%"},
      {"smiles": "C=COCCCNCc1coc(-c2ccc(C(C)(C)C)cc2)n1", "% inhibition": "53%"},
      {"smiles": "O/N=C(\\NC1CCCCC1)c1ccc(Oc2ccc(Cl)cc2)nc1", "% inhibition": "93%"},
      {"smiles": "Cc1cc(Oc2ccc(/C(=N/O)N3CC(C)CC(C)C3)cn2)cc(C(C)C)c1", "note": "(stereo not drawn)", "% inhibition": "4%"},
      {"smiles": "Cc1ccc(-c2nc(CN(C)C(C)(C)C)co2)cc1", "% inhibition": "22%"},
      {"smiles": "CN(Cc1ccco1)/C(=N\\O)c1cccnc1Oc1ccc2c(c1)CCCC2", "% inhibition": "-1%"},
      {"smiles": "COc1cccc(CN/C(=N\\O)c2cccnc2Oc2ccc(Cl)cc2)c1", "% inhibition": "98%"},
      {"smiles": "O/N=C(\\NCC1CCCCC1)c1ccc(Oc2ccc(F)cc2)nc1", "% inhibition": "28%"},
      {"smiles": "CSc1ccccc1Oc1ncccc1/C(=N/O)N1CCOCC1", "% inhibition": "8%"},
      {"smiles": "CCCN/C(=N\\O)c1ccc(C)nc1OCc1cccc(F)c1", "% inhibition": "0%"},
      {"smiles": "CSc1ccc(Oc2ncccc2/C(=N/O)NCc2cccnc2)cc1C", "% inhibition": "10%"},
      {"smiles": "COc1ccc(CNCc2coc(-c3cccc(F)c3)n2)cc1OC", "% inhibition": "13%"},
      {"smiles": "O/N=C(\\NCc1cc(F)cc(F)c1)c1ccc(Oc2c(F)c(F)cc(F)c2F)nc1", "% inhibition": "10%"},
      {"smiles": "Cc1cc(C)cc(Oc2ccc(/C(=N/O)NCC(C)C)cn2)c1", "% inhibition": "90%"},
      {"smiles": "CN(C)CCNCc1coc(-c2cccc3ccccc23)n1", "% inhibition": "22%"},
      {"smiles": "CCOc1ccc(Oc2nc(C)ccc2/C(=N/O)NCc2ccco2)cc1", "% inhibition": "6%"},
      {"smiles": "O/N=C(\\NC1CCc2ccccc21)c1ccnc(Oc2cccc3cnccc23)c1", "note": "(stereo not drawn)", "% inhibition": "18%"},
      {"smiles": "Cc1ccc(Oc2nc(C)ccc2/C(=N/O)NCCN2CCCCC2)c(C)c1", "% inhibition": "0%"},
      {"smiles": "COc1ccccc1CN/C(=N\\O)c1ccc(Oc2cc(C)cc(C)c2)nc1", "% inhibition": "-8%"},
      {"smiles": "CCN(Cc1ccccc1)Cc1coc(-c2cccc(OC)c2)n1", "% inhibition": "-7%"}
    ]}
  ]
}
